The assay is described as follows: activators of LNCaP cell differentiation, retest, confirmation, side scatter shift, flow cytometry (AID 1069).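 Also: LNCaP human prostate cancer cells in low-serum medium with charcoal-stripped FBS; percent of cells with raised granularity gated so DMSO controls show 10%.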 Particulars: 4 d, stronger effect = higher value. (A flow cytometer gives signals particle by particle.)

Activity calls are given as the source filed them.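 The calls were made as follows: active = high combined rank on largest and smallest cell-count-weighted shift across three tests, rank score above 45, floors 50 and 25 (some results past the limit were not filed as active); inactive = the rest.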

On to `CCN1CCCC1CNC(=O)C1CCN(Cc2nc(-c3cccc(Br)c3)oc2C)CC1` (stereo not given), for which the side scatter shift is, setting by setting: (at 100 µM) 6.3% (active); (side scatter shift, at 10 µM) 60.2%.

`CCOC(=O)N1CCC(NC(=O)c2cc3c(-c4ccccc4F)nn(C)c3s2)CC1`: the side scatter shift by setting is: (at 100 µM) 3.3% (inactive); (side scatter shift, at 10 µM) 3.9%.

On to `CC1(C)CC(=O)c2cc(OCC(=O)NCCCN3CCN(c4ccccc4F)CC3)ccc2O1`, for which the side scatter shift reads like this: (at 100 µM) 27.3% (inactive); (side scatter shift, at 10 µM) 6.5%.

Consider `COc1ccc(-n2cc(-c3ccccc3)c3c(N4CCN(CCO)CC4)ncnc32)cc1`, for which the side scatter shift reads like this: (at 100 µM) 33.3% (inactive); (side scatter shift, at 10 µM) 9.55%.

On to `CN(CC(O)COc1ccc(OCC(O)CN(C)C2CCCCC2)cc1)C1CCCCC1` (stereo not given), for which the side scatter shift is, setting by setting: (at 100 µM) 49.4% (active); (side scatter shift, at 10 µM) 8.9%.

`O=C(O)C1CCCCC1C(=O)Nc1cnn(Cc2ccccc2)c1` (stereo not given): the side scatter shift (at 100 µM) was 19% (inactive) and the side scatter shift (side scatter shift, at 10 µM) was determined as 5.15%.

With `Cn1c(=O)cc(OCC(=O)NCCCN2CCN(c3cccc(Cl)c3)CC2)c2ccccc21`, the side scatter shift is 20% (inactive) (at 100 µM) and 8.2% (side scatter shift, at 10 µM).

Regarding `Cn1c(C(=O)NCCC2=CCCCC2)cc2c(=O)n3ccccc3nc21`, the side scatter shift is 11.5% (inactive) (at 100 µM) and 5.75% (side scatter shift, at 10 µM).

As to `CCN(CC)CCNC(=O)c1nn(-c2ccc(C)cc2)c(=O)c2c1c1ccccc1n2C`, the side scatter shift reads like this: (at 100 µM) 50% (inactive); (side scatter shift, at 10 µM) 5.55%.

Regarding `Cn1c(C(=O)NCCCN2CCN(c3ccccc3F)CC2)cc2c(=O)[nH]c3ccccc3c21`, the side scatter shift (at 100 µM) is 33.3% (inactive) and the side scatter shift (side scatter shift, at 10 µM) is 11.1%.

Turning to `c1ccc(CSc2nnc(-c3cccs3)n2Cc2ccco2)cc1`, the side scatter shift was 20% (inactive) (at 100 µM) and 6.7% (side scatter shift, at 10 µM).

As to `Cc1ccc(-c2noc(CCC(=O)NCCCN3CCN(c4ccc(F)cc4)CC3)n2)cc1`, the side scatter shift was 0% (inactive) (at 100 µM) and 17.4% (side scatter shift, at 10 µM).

Consider `COc1ccc(C)cc1NC(=O)CCC(=O)Nc1ccc2nc(N3CCN(C)CC3)cc(C)c2c1`, for which the side scatter shift by setting is: (at 100 µM) 10.5% (inactive); (side scatter shift, at 10 µM) 13.4%.

`N=c1n(CCN2CCCCC2)c2ccccc2n1CC(O)COc1ccccc1` (stereo not given): the side scatter shift (at 100 µM) is 20% (active) and the side scatter shift (side scatter shift, at 10 µM) turned out to be 50.2%.

Consider `O=C(NCCCN1CCN(c2ccccc2F)CC1)C1CCN(S(=O)(=O)c2cccs2)CC1`, for which the side scatter shift was 22.7% (inactive) (at 100 µM) and 3.7% (side scatter shift, at 10 µM).

`CCCc1ccc(Oc2cn[nH]c2-c2ccc(O)c(C)c2O)cc1`: the side scatter shift by setting is: (at 100 µM) 40% (inactive); (side scatter shift, at 10 µM) 4.85%.

For the molecule `Cc1ccc(NC(=O)N2CCCN(Cc3ccc(F)cc3)C2)cc1C`, the side scatter shift (at 100 µM) is 15.4% (inactive) and the side scatter shift (side scatter shift, at 10 µM) was 28.2%.

For `CC1CCCCN1CCNC(=O)c1cc2c(-c3ccccc3F)nn(C)c2s1` (stereo not given), the side scatter shift runs as follows: (at 100 µM) 42.4% (inactive); (side scatter shift, at 10 µM) 19.9%.

Turning to `Cc1nn(Cc2ccc(F)cc2)c(C)c1NC(=O)c1cc(-c2ccc3c(c2)OCO3)on1`, the side scatter shift reads like this: (at 100 µM) 4.8% (inactive); (side scatter shift, at 10 µM) 1.1%.

On to `COc1ccc(Nc2nc(N)nc(CN3CCC(Cc4ccccc4)CC3)n2)cc1`, for which the side scatter shift is, setting by setting: (at 100 µM) 16.7% (inactive); (side scatter shift, at 10 µM) 33.3%.

Turning to `COc1ccc(Cl)c(N2CCN(CCCNC(=O)Nc3ccc(C)cc3)CC2)c1`, the side scatter shift was 26.3% (inactive) (at 100 µM) and 12% (side scatter shift, at 10 µM).

With `CCOC(=O)C1=C(C)N=c2s/c(=C\c3ccncc3)c(=O)n2C1c1ccc2c(c1)OCO2` (stereo not given), the side scatter shift (at 100 µM) is 47.1% (inactive) and the side scatter shift (side scatter shift, at 10 µM) stood at 6.4%.

Take `COCCn1cc(C(=O)N2CCCC(C)C2)c2c3ccccc3n(C)c2c1=O` (stereo not given): the side scatter shift (at 100 µM) is 22.8% (inactive) and the side scatter shift (side scatter shift, at 10 µM) was found to be 3.2%.

On to `Cc1ccc(-n2c(SCC(=O)Nc3nccs3)nc3c(c2=O)SCC3)cc1`, for which the side scatter shift was 16.9% (inactive) (at 100 µM) and 9.7% (side scatter shift, at 10 µM).

As for `CCc1ccc(-c2nc(CN3CCC(C(=O)NCc4ccc(F)cc4)CC3)c(C)o2)cc1`, the side scatter shift runs as follows: (at 100 µM) 0% (inactive); (side scatter shift, at 10 µM) 17.9%.

On to `Cc1cc(C)n2nc(SCC(=O)Nc3ccc(F)cc3)nc2n1`, for which the side scatter shift is, setting by setting: (at 100 µM) 4% (inactive); (side scatter shift, at 10 µM) 2.8%.

Regarding `CN(CCNC(=O)C1CC(=O)N(c2ccc(F)c(Cl)c2)C1)Cc1ccccc1` (stereo not given), the side scatter shift was 62% (active) (at 100 µM) and 3.65% (side scatter shift, at 10 µM).

Regarding `COc1ccc2c(c1OC)C(=O)N(C(C)C(=O)O)C2=O` (stereo not given), the side scatter shift is 17.9% (inactive) (at 100 µM) and 5.3% (side scatter shift, at 10 µM).

As for `CN(C)c1ccc(CNC2CC(C)(C)NC(C)(C)C2)cc1`, the side scatter shift is 49.2% (active) (at 100 µM) and 10.6% (side scatter shift, at 10 µM).

Regarding `CCc1ccc(-c2nc(CN3CCC(C(=O)NCCc4ccc(OC)c(OC)c4)CC3)c(C)o2)cc1`, the side scatter shift by setting is: (at 100 µM) 35.3% (inactive); (side scatter shift, at 10 µM) 21%.

Consider `CCc1ccc(-c2nc(CN3CCC(C(=O)NCc4ccccc4OC)CC3)c(C)o2)cc1`, for which the side scatter shift was 12.2% (inactive) (at 100 µM) and 14.5% (side scatter shift, at 10 µM).

`CSc1nc2ccc(Nc3nc(N4CCOCC4)nc(N4CCOCC4)n3)cc2s1`: the side scatter shift is 14.6% (inactive) (at 100 µM) and 5.1% (side scatter shift, at 10 µM).

`Cc1ccc(C)c(N2CCN(C(=O)CCNC(=O)Cn3ccc4ccccc4c3=O)CC2)c1`: the side scatter shift is, setting by setting: (at 100 µM) 25% (inactive); (side scatter shift, at 10 µM) 10%.

Consider `CC(C)(O)c1cn(-c2nonc2N)nn1`, for which the side scatter shift by setting is: (at 100 µM) 10.4% (inactive); (side scatter shift, at 10 µM) 5.4%.

Take `CS(=O)(=O)c1nc(-c2cccs2)cc(C(F)(F)F)n1`: the side scatter shift was 52.8% (inactive) (at 100 µM) and 15.6% (side scatter shift, at 10 µM).

With `COc1ccc(-c2ccc(-c3nnn(CC(C)=O)n3)cc2)cc1`, the side scatter shift by setting is: (at 100 µM) 11.7% (inactive); (side scatter shift, at 10 µM) 2.95%.

In the case of `Cc1ccccc1-c1nc(CN2CCCC(C(=O)NCc3cccnc3)C2)c(C)o1` (stereo not given), the side scatter shift runs as follows: (at 100 µM) 13.7% (inactive); (side scatter shift, at 10 µM) 7.35%.

As for `Cc1oc(-c2cccc(Cl)c2)nc1CN1CCCC(C(=O)NCc2ccco2)C1` (stereo not given), the side scatter shift reads like this: (at 100 µM) 50% (inactive); (side scatter shift, at 10 µM) 5.55%.

Regarding `O=C(Nc1nc(-c2ccccc2)cs1)C1CCCCN1S(=O)(=O)c1ccccc1` (stereo not given), the side scatter shift was 0.4% (inactive) (at 100 µM) and 4.75% (side scatter shift, at 10 µM).

As to `Cc1ccc(NC(=O)CCNS(=O)(=O)c2ccc3c(c2)oc(=O)n3C)c(C)c1`, the side scatter shift reads like this: (at 100 µM) 1.7% (inactive); (side scatter shift, at 10 µM) 5.85%.
